Bioassay records: PubChem, National Center for Advancing Translational Sciences (NCATS)
D1 antagonist: antagonists of human D1 dopamine receptor; actives 3.2% (n = 360,000); P21728; AID 504652; activity change, negative = inhibition, % at 10 µM; HEK293 TREx D1 cells, calcium flux, dopamine EC80; hits give low values; in the data active = activity change below about -30%
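Antagonism measured as reduced calcium response to an EC80 dopamine addition following 180 s compound pre-read; cells were inducible HEK293 Trex D1 plated overnight at 30 C, read kinetically at 1 cycle/sec.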
TRHR agonist: agonists of human TRH receptor; activation, % at 2 µM; AID 493084; actives 0.18% (n = 360,000); TRHR cells, calcium flux fluo-8, FDSS agonist mode
Target sequence (P34981 whole entry, looked up): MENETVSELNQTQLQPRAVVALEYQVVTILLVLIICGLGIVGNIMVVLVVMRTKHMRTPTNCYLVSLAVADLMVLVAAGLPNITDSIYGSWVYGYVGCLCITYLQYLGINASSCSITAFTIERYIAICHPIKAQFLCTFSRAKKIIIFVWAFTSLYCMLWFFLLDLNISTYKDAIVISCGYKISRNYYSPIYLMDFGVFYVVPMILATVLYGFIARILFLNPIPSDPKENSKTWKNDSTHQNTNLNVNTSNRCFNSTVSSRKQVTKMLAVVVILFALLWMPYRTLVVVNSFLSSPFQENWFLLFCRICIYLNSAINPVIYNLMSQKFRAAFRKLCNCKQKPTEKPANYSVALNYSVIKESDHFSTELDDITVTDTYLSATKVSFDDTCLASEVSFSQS
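In this calcium-flux screen, cells bearing human TRHR are dye-loaded with fluo-8, baselined for 10 cycles, then exposed to library compounds; positive kinetic calcium responses during the agonist phase mark hits, with TRH as control.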
USP1-UAF1 inh: USP1/UAF1 (human) deubiquitinase inhibition; recombinant USP1/UAF1, Ub-Rhodamine cleavage fluorescence; Potency, µM (series often up to 57.1 µM), most hits filed as inhibitors; actives 0.23% (n = 390,000); O94782; active = well fitted inhibition curve with a large enough effect; inconclusive = small, poorly fitted or top-dose-only effect; inactive = no such curve, though single readings can be large or run the other way; also: nearly all actives have a fitted effect of over 60% in size
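USP1/UAF1 complex at 1 nM was preincubated with compound for 15 min at room temperature, then Ub-Rho substrate (150nM final) was added. Fluorescence (480/540 nm) was read kinetically, 6 reads every 60 seconds.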
TRHR enhancer: allosteric enhancers of human TRH receptor; P34981; TRHR cells, fluo-8 calcium fluorescence, EC20 TRH enhancement; enhancement, % at 2 µM; actives 0.66% (n = 360,000); AID 493056; in the data active = enhancement above about 30%
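Enhancer read-out: after compound pinning and an initial kinetic agonist-mode read, an EC20 of TRH (10 nM final) was injected and fluo-8 calcium signal (Ex 480/Em 530) followed at 1 s/cycle for 100 cycles in TRHR-expressing cells.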
D1 agonist: agonists of human D1 dopamine receptor; P21728; HEK293 T-REx D1 cells, calcium flux, agonist mode; activation, % at 2 µM; actives 1% (n = 360,000); AID 504660
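Agonism was scored from calcium flux recorded over 180 s (1 read/s) after pintool compound addition, following a 10-cycle baseline. Cells were inducible force-coupled HEK293 TREx D1, plated overnight at 30 C and loaded with no-wash calcium dye.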
D1 PAM: enhances dopamine response at the human D1 receptor | P21728 | HEK293 TREx D1 cells, calcium flux, dopamine EC20 potentiation | potentiation, % at 10 µM | actives 0.036% (n = 360,000) | AID 504651; in the data active = potentiation above about 30%
Of the large screens only hits and unclear results are named; the others gave an inactive call; ! = a repeat was not active. Only some compounds are listed: those with a hit (about 4.4% of all), similar ones and a draw of the others. Rule as the data show it, unless noted: active = activation above about 30%; inactive = the rest.

COc1ccccc1C(=O)N1CCC(C(=O)c2ccc(F)cc2)CC1	D1 antagonist -32
CC1CC(C)CN(CCCNC(=O)c2ccc3c(c2)N(Cc2ccccc2)C(=O)c2ccccc2S3=O)C1 (centres undefined)	D1 agonist 80
CC(=O)c1csc(-c2ccccc2)n1	D1 antagonist -55
N#Cc1c(-n2ncnc2-c2ccc(F)cc2)sc2c1CCCCC2	USP1-UAF1 inh inconclusive
CN(C(=O)COc1cc(C(F)(F)F)nn1C)c1ccccc1	TRHR enhancer 35
NS(=O)(=O)c1ccc(NC(=O)COC(=O)C2(c3ccccc3F)CCCC2)cc1	D1 antagonist -34
CCc1ccccc1OC[C@@H](O)CN[C@H]1CCCc2ccccc21	D1 antagonist -51.8, D1 agonist 97.3
CCOc1ccc(C(=O)NCC(=O)NCC2CCCCC2)cc1OCC	D1 antagonist -34.5
CN(CC1CCOCC1)C(=O)CC1C(=O)NCCN1Cc1cccc(C(F)(F)F)c1 (centres undefined)	D1 antagonist -77
CCOC(=O)Nc1ccc2c(C)cc(=O)oc2c1	none
NS(=O)(=O)Nc1cccc2cccnc12	none (no result: USP1-UAF1 inh)
COc1cccc(NC(=O)CN2C(=O)NC(C)(c3ccc(C)cc3)C2=O)c1 (centres undefined)	D1 agonist 34.3
CC1(c2ccc(OC(F)F)cc2)NC(=O)N(CC(=O)Nc2ccccc2)C1=O (centres undefined)	D1 antagonist -58.9, D1 agonist 59.2
Cc1nc2c(-c3ccccc3)c[nH]n2c(=O)c1Cc1ccccc1	D1 agonist 36 (no result: D1 PAM)
Cc1cc([N+](=O)[O-])cc(C)c1OCC(=O)N/N=C/c1ccc(OC(=O)c2ccccc2Br)cc1	D1 antagonist -33
CCCN1CCN(CCCNC(=O)c2cnn(-c3ccc(F)cc3)c2-n2cccc2)CC1	none
COc1ccc(OC)c(-c2noc(N3CCN(c4ccc(Cl)cc4)CC3)n2)c1	none
Cc1ccc(C(=O)NCC(c2ccco2)N2CCc3ccccc32)cc1C (centres undefined)	none
CCOC(=O)c1cc(C(=O)NN)c(C)nc1C	D1 antagonist -87
COc1ccc(NC(=O)CS(=O)(=O)c2cn(CC(=O)N(C(C)C)C(C)C)c3ccccc23)c(OC)c1	none
COCCCN1C(=O)c2oc3ccccc3c(=O)c2C12C(=O)N(C)c1ccccc12 (centres undefined)	none
CC(=O)[C@H]1[C@@H]2C(=O)N(c3cccc(Cl)c3)C(=O)[C@@H]2[C@H]2c3ccccc3C=CN21	USP1-UAF1 inh 10µM
O=CNC1CCCc2c1[nH]c1ccc(Cl)cc21 (centres undefined)	D1 antagonist -37
CC(=O)NN1C(=O)/C(=C\c2ccc(O)cc2)SC1=S	none
CCc1nn(CC(=O)NCCCN2CCOCC2)c(=O)c2cc3sccc3n12	none
COc1ccc(-c2nnc(SCc3ccccc3F)o2)cc1	none
CCN(CCN(C)C)C(=O)C1CCN(S(=O)(=O)c2c(C)noc2/C=C/c2ccccc2F)CC1	D1 antagonist -37.3
CCN1C(=NCCc2ccccn2)N[C@@H](c2cccc(C(F)(F)F)c2)C(C(=O)OC)=C1C	none
COCCNCCOCCOc1ccc(Cl)c(C)c1	D1 agonist 32 (no result: D1 antagonist)
NC(=O)[C@@H]1CCCNc2c(I)cc([N+](=O)[O-])cc2C(=O)N[C@@H](CCCN=C(N)N)C(=O)N[C@@H](CCCN=C(N)N)C(=O)N1	D1 antagonist -38.7 (no result: USP1-UAF1 inh)
CCN1C(=O)c2ccccc2S(=O)(=O)c2ccc(C(=O)NCc3ccc(C)cc3)cc21	none
Cc1cccc2cc(CN(Cc3ccco3)C(=O)c3ccncc3)c(=O)[nH]c12	D1 antagonist -70
O=C(NNC(=S)NC(=O)c1ccc(Br)cc1)c1ccc([N+](=O)[O-])cc1	none
COc1ccc(CCNC(=O)C2(C)CCC(=O)N2Cc2ccc3c(c2)OCO3)cc1OC (centres undefined)	none
c1ccc(CCCCN2C(Nc3ccccc3)=NC[C@@H]2Cc2ccccc2)cc1	D1 agonist 44.9
O=C(CCC(=O)N1CCSc2ccccc21)Nc1ccc(F)cc1	none
COc1ccc(C2CC(=O)c3cnc(NC(=O)c4ccccc4)nc3C2)cc1OC (centres undefined)	none
O=C(NCc1nc(-c2ccc(C(F)(F)F)cc2)no1)Nc1ccc(OC(F)(F)F)cc1	D1 antagonist -36.7
COc1ccc([N+](=O)[O-])cc1Nc1c2ccccc2nc2ccccc12	D1 antagonist -41
Brc1ccc2[nH]c3c(N4CCc5ccccc5C4)ncnc3c2c1	none (no result: D1 antagonist)
CC1=CC(c2ccccc2)n2nc(N3C(=O)c4ccccc4C3=O)nc2N1 (centres undefined)	none
CCc1ccc(CNC(=O)CSc2cc(=O)n(CC)c3ccccc23)cc1	none
O=c1[nH]c2ccccc2c(O)c1SCCO	none
Cc1ccc(NC(=O)Cc2csc(C)n2)c(C)c1	none
Cc1ccc(C(=O)N(C)c2nnc(-c3ccncc3)s2)cc1	D1 antagonist -30.5
COCCn1c(SCC(=O)c2c(N)n(C3CC3)c(=O)[nH]c2=O)nc2ccccc21	D1 antagonist -41.1
COc1ccccc1C(=O)N(c1ccc(C)cc1)S(=O)(=O)c1ccc(Cl)cc1	USP1-UAF1 inh inconclusive
COc1ccc(NC(=O)Nc2cc(C)cc(C)c2)cn1	none
O=C(NC1CCCC1)c1cc2cc(Br)ccc2o1	D1 antagonist -78
CC(C)(C)c1ccccc1OCCOCCNCc1ccccc1	D1 agonist 36
O=C(CCCN1C(=O)c2ccccc2C1=O)N1CCOCC1	TRHR enhancer 33
FC(F)(F)c1cc(C(F)(F)F)c2ccc(N3CCOCC3)nc2n1	none
COc1ccc(/C=C2\SC(=O)NC2=S)cc1OC	D1 agonist 32.5
c1ccc(-c2cc(-c3nnco3)c3ccccc3n2)nc1	TRHR enhancer 34
Cc1cc(N2CCOCC2)n2ncc(-c3ccccc3)c2n1	none (no result: D1 antagonist)
CN(C)c1cccc(C(=O)OCC(=O)N(C)c2ccccc2)c1	none
O=C(Nc1ccc2nc(-c3ccco3)c(-c3ccco3)nc2c1)N1CCCCCC1	USP1-UAF1 inh 32µM
COc1ccc(N2CCN(S(=O)(=O)c3c(C(=O)N4CCOCC4)c(C)n(C)c3C)CC2)cc1	D1 antagonist -35
CS(=O)(=O)c1ncc(Cl)c(C(=O)N(Cc2ccc(Cl)cc2)Cc2ccco2)n1	D1 antagonist -63
O=C(NCCc1csc(-c2ccc(F)cc2)n1)C(=O)Nc1ccc(Cl)cc1	none
Cc1cc(OCCN2CCOCC2)ccc1Cl	D1 antagonist -93.9
COC(=O)c1ccc(Cl)c(-c2ccc(/C=N/NC(=O)Nc3ccccc3)o2)c1	TRHR enhancer 31
CCC(=O)OC1(C)C(=O)C2=COC(c3ccc(OC)cc3)=CC2=C(Br)C1=O (centres undefined)	USP1-UAF1 inh 35µM
